CtBP-E1A inh = inhibitors of CtBP/E1A interaction | 340,000 tested, 0.49% active | activity change, % (concentration not given with the values) | AlphaScreen GST-E1A/His-CtBP binding, 1536-well; active compounds read low; in the data active = activity change below about -65%; inconclusive = mostly about -30% to -63%; note: % is set by controls: 0 for no effect and ±100 for the full control effect
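GST-E1A and His-tagged CtBP (125 nM each as 5X stock) were preincubated with pin-transferred compound for 2 h at 37 °C in the dark, then glutathione donor and nickel acceptor beads were added for 1 h before AlphaScreen reading.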
HP1b chromo inh = blocks HP1-beta chromodomain binding to methylated histone tails; AlphaScreen HP1-beta / biotin-H3K9me3 peptide binding; Potency, µM (highest dose often 114 µM), for inactives: top-dose activity change, negative = inhibition, usual class: inhibitors; 390,000 tested, 0.56% active; note: potency is the fitted concentration of half-maximal effect; nearly all actives have a fitted effect of over 70% in size
Target sequence (P83916 whole entry, looked up): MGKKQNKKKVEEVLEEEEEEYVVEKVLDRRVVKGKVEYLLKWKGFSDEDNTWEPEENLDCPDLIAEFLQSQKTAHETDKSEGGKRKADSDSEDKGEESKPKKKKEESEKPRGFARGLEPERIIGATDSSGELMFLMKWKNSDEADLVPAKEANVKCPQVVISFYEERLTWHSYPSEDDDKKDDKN
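HP1-beta protein (50 nM final) preincubated 30 min at room temperature with biotinylated H3(1-18)K9me3 peptide (50 nM) in PBS pH 7.4, 0.01% Tween-20, then compound added for 30 min. AlphaScreen streptavidin donor/nickel chelate acceptor beads (10 ug/mL final), 30 min dark, luminescence read.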
BAZ2B inh = inhibitors of human BAZ2B bromodomain | Q9UIF8 | AlphaScreen BAZ2B-H3K14Ac peptide displacement | Potency, µM (highest dose often 114 µM), without a hit: at the top dose activity change, negative = inhibition, actives largely listed as inhibitors | 360,000 tested, 4.4% active | AID 504333; note: potency is the fitted concentration of half-maximal effect; % is set by controls: 0 for no effect and ±100 for the full control effect; nearly all actives have a fitted effect of over 60% in size
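Protein-peptide AlphaScreen: BAZ2B 50 nM, b-H3K14Ac 50 nM, 1x PBS pH 7.4 + 0.01% Tween-20. Preincubation 30 min RT; cpd 30 min RT (top 110 uM); beads 20 min RT, light-protected.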
G9a inh = inhibitors of human histone lysine methyltransferase G9a | G9a H3K9 monomethylation, AlphaScreen, 2 h | AID 504332 | Potency, µM (series often up to 102 µM), inactives show at the top dose activity, negative = inhibition, hits mostly inhibitors | 350,000 tested, 8.8% active | Q96KQ7; note: potency is the fitted concentration of half-maximal effect; % is set by controls: 0 for no effect and ±100 for the full control effect; nearly all actives have a fitted effect of over 75% in size
Target sequence (Q96KQ7 913-1193 limits assumed): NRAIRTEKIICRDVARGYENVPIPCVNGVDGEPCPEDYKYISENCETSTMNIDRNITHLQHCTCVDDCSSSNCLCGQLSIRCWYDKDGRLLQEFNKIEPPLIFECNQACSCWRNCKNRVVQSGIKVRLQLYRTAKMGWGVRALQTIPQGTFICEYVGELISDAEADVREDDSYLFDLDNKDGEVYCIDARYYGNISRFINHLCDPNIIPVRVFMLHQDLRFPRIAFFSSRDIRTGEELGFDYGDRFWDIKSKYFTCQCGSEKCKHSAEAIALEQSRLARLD
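Signal arises when biotinylated H3K9 peptide, once monomethylated, bridges streptavidin donor and antibody-captured acceptor beads. Enzyme at 20 nM was preincubated 15 min with test compounds; peptide 500 nM and SAM 20 uM then reacted for 2 h.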
JMJD2A Tudor = JMJD2A Tudor domain (human) inhibition | O75164 | AlphaScreen JMJD2A-Tudor / H3K4me3 peptide binding | Potency, µM (titrated, usually from 114 µM), for inactives: at the top dose activity change, negative = inhibition, actives largely listed as inhibitors | 390,000 tested, 4.4% active; note: potency is the fitted concentration of half-maximal effect; % is set by controls: 0 for no effect and ±100 for the full control effect; nearly all actives have a fitted effect of over 50% in size
Six1-Eya2 inh = blocks human Six1 binding to Eya2. AlphaScreen GST-Six1/His-Eya2 binding, biochemical; active compounds read low. activity change, % (concentration not given with the values). Q15475+O00167. 360,000 tested, 0.56% active; in the data active = activity change below about -65%; inconclusive = mostly about -30% to -63%; note: % is set by controls: 0 for no effect and ±100 for the full control effect
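AlphaScreen luminescence read after one hour at 37 °C in darkness. Pin-transferred compounds met GST-Six1 and His-Eya2 protein (5X stock 250 nM/500 nM) plus glutathione donor and Ni-chelate acceptor beads (5X, 50 ug/mL).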
Starred values were filed as active, the others as inactive; [ ] = dose if it differs, or a comment. An excerpt weighted towards active compounds, which were near 10% of everything screened. Unless noted, calls come from the whole dose curve; as a rule, active = well fitted inhibition curve with a large enough effect; inconclusive = small, poorly fitted or top-dose-only effect; inactive = no such curve, though single readings can be large or run the other way.

Results for O=C(NC(=S)N(Cc1ccccc1)Cc1ccccc1)C1CCCCC1 ?
CtBP-E1A inh: 5; HP1b chromo inh: 75%; BAZ2B inh: 29%; G9a inh: -20%; JMJD2A Tudor: -16%; Six1-Eya2 inh: 3

Results for COc1ccc(NC(=O)Cc2ccccc2F)cc1S(=O)(=O)N1CCCCC1 ?
CtBP-E1A inh: 4; HP1b chromo inh: 43%; BAZ2B inh: 0%; G9a inh: 0.32µM*; JMJD2A Tudor: 1%; Six1-Eya2 inh: 6

What do the screens show for `CCOC(=O)C1CCCCN1Cc1ccc(F)c(Br)c1` (stereo not given)?
CtBP-E1A inh: -2; HP1b chromo inh: inconclusive; BAZ2B inh: 12%; G9a inh: 22µM*; JMJD2A Tudor: inconclusive; Six1-Eya2 inh: 1

What do the screens show for `c1ccc(-c2cc(N3CCOCC3)nc3ccccc23)cc1`?
CtBP-E1A inh: 45; HP1b chromo inh: 9%; BAZ2B inh: 50µM*; G9a inh: 4.5µM*; JMJD2A Tudor: 3.2µM*; Six1-Eya2 inh: 37

How did O=C(Cn1c(=O)c2sccc2n(Cc2ccc([N+](=O)[O-])cc2)c1=O)NCCc1ccccc1 do in these assays?
CtBP-E1A inh: -89*; HP1b chromo inh: -18%; BAZ2B inh: 3%; G9a inh: 42%[59 µM]; JMJD2A Tudor: -15%; Six1-Eya2 inh: inconclusive

Results for CCn1c2ccccc2c2nnc(SCCN3CCOCC3)nc21 ?
HP1b chromo inh: 40%; BAZ2B inh: 6%; G9a inh: 0%[0.501 µM]; JMJD2A Tudor: -9%; Six1-Eya2 inh: 5

Results for Cc1ccc2c(c1)c1c3n2CCN(CCC#N)C3CCC1 (stereo not given) ?
CtBP-E1A inh: 2; Six1-Eya2 inh: -1

Results for Cc1c(C)n(C)c2ccc(C(=O)NCCCN3CCCC3)cc12 ?
HP1b chromo inh: -5%; BAZ2B inh: inconclusive; G9a inh: 50µM*; JMJD2A Tudor: inconclusive; Six1-Eya2 inh: -14

What do the screens show for `Cc1cc(N2CCCC2)ccc1NC(=O)COc1ccccc1`?
CtBP-E1A inh: -7; HP1b chromo inh: -7%; BAZ2B inh: -36%; G9a inh: 7.1µM*; JMJD2A Tudor: inconclusive; Six1-Eya2 inh: -5

What do the screens show for `O=S(=O)(c1ccc(F)cc1)N1CCN(CC(O)COc2ccccc2F)CC1` (stereo not given)?
CtBP-E1A inh: 7; HP1b chromo inh: 25µM*; BAZ2B inh: 20µM*; G9a inh: 8.9µM*; JMJD2A Tudor: 7.9µM*; Six1-Eya2 inh: -3

What do the screens show for `CCc1ccc(-n2c(C)nc3cc(C(=O)NCc4cccnc4)ccc32)cc1`?
CtBP-E1A inh: -23; HP1b chromo inh: 22%; BAZ2B inh: -22%; G9a inh: 50µM*; JMJD2A Tudor: -31%; Six1-Eya2 inh: 10

What do the screens show for `Cc1ccc(S(=O)(=O)N2CCC(c3ccncc3)CC2)c(C)c1`?
HP1b chromo inh: 13%; BAZ2B inh: -16%; G9a inh: -6%[59 µM]; JMJD2A Tudor: -14%

What do the screens show for `COc1ccc(Nc2nc(N)nc(CN(C)C3CCCCC3)n2)cc1`?
CtBP-E1A inh: -19; HP1b chromo inh: 13%; BAZ2B inh: 32µM*; G9a inh: 4%; JMJD2A Tudor: 45µM*; Six1-Eya2 inh: -15

How did CC(C)(C)C(=O)N1CCN(c2ccc([N+](=O)[O-])cc2Cl)CC1 do in these assays?
CtBP-E1A inh: -3; HP1b chromo inh: 30%; JMJD2A Tudor: -20%; Six1-Eya2 inh: -1

How did COc1ccc(C2C(C(=O)OCC(=O)N3CCCCC3)CCC(=O)N2c2ccc(OC)cc2)cc1 (stereo not given) do in these assays?
CtBP-E1A inh: 8; HP1b chromo inh: 18%; BAZ2B inh: -11%; G9a inh: 45µM*; JMJD2A Tudor: 2%; Six1-Eya2 inh: 0

Results for Cn1c(=O)c2c(ncn2C[C@@H](O)CO)n(C)c1=O ?
G9a inh: 7%[21.5 µM]

Results for Nc1n[nH]c(=S)n1/N=C1/C(=O)Nc2ccccc21 ?
HP1b chromo inh: 16µM*; BAZ2B inh: -25%; G9a inh: 1µM*; JMJD2A Tudor: 2.5µM*; Six1-Eya2 inh: inconclusive

Results for O=S(=O)(NCC(c1ccco1)S(=O)(=O)c1cccs1)c1ccc(F)c(C(F)(F)F)c1 (stereo not given) ?
HP1b chromo inh: 26%; BAZ2B inh: -11%; G9a inh: 3%[59 µM]; JMJD2A Tudor: -8%

What do the screens show for `CC1(C)O[C@@H]2[C@H](O1)[C@@H](COS(=O)(=O)O)O[C@H]2n1cnc2c(N)ncnc21`?
BAZ2B inh: -10%; G9a inh: -11%[2.33 µM]

Results for CCOC(=O)CCP(=O)(O)C(O)c1ccccc1 (stereo not given) ?
CtBP-E1A inh: 1; HP1b chromo inh: 8%; BAZ2B inh: 1%; G9a inh: 18%[59 µM]; JMJD2A Tudor: 50µM*; Six1-Eya2 inh: 0

How did S=c1[nH]nc(-c2ccco2)n1-c1ccc(Cl)cc1 do in these assays?
CtBP-E1A inh: -24; HP1b chromo inh: -8%; BAZ2B inh: -15%; G9a inh: inconclusive; JMJD2A Tudor: 32µM*; Six1-Eya2 inh: -3

Results for CCC(C)NCCCOc1ccc(Cl)cc1C(C)(C)C (stereo not given) ?
CtBP-E1A inh: -4; HP1b chromo inh: inconclusive; BAZ2B inh: 50µM*; G9a inh: 13µM*; JMJD2A Tudor: 3.2µM*; Six1-Eya2 inh: 8

What do the screens show for `Cc1cc(NN)nc2ccc(Cl)cc12`?
CtBP-E1A inh: -1; HP1b chromo inh: 25%; BAZ2B inh: -16%; G9a inh: 14µM*; JMJD2A Tudor: inconclusive; Six1-Eya2 inh: -14

Results for COC(=O)c1ccc(N2C(=O)C3CC(C)=C(C)CC3C2=O)cc1 (stereo not given) ?
CtBP-E1A inh: 4; HP1b chromo inh: 30%; BAZ2B inh: 3%; G9a inh: 5%; JMJD2A Tudor: -12%; Six1-Eya2 inh: 9

How did COC(=O)C1=CN(C(C)C)C=C(C(=O)OC)C1c1cccc(OC)c1 do in these assays?
CtBP-E1A inh: -2; HP1b chromo inh: 87%; BAZ2B inh: 24%; G9a inh: 52%[12.7 µM]; JMJD2A Tudor: 63%; Six1-Eya2 inh: 27

Results for CC(C)(C)NC(=O)COc1ccc(CNCCc2ccccc2)cc1 ?
CtBP-E1A inh: 11; HP1b chromo inh: 32%; BAZ2B inh: -17%; G9a inh: 17%[12.7 µM]; JMJD2A Tudor: -4%; Six1-Eya2 inh: 5

High-throughput results deposited in PubChem BioAssay by National Center for Advancing Translational Sciences (NCATS).
